Marburg entry inh: Marburg virus entry inhibition; 300,000 tested, 1.8% active; Marburg virus pseudotyped entry inhibition, cell reporter; Potency, µM (top dose mostly 37.8 µM), inactives show at the highest dose activity change, negative = inhibition, actives largely listed as inhibitors; AID 540276; calls by dose curve; tested in HEK293 cells; note: potency is the fitted concentration of half-maximal effect; % is set by controls: 0 for no effect and ±100 for the full control effect
Shiga toxin inh: blocks Shiga toxin action in Vero cells. AID 2315. inhibition, % at 38.7 µM. Vero cells, Shiga toxin protein synthesis inhibition reporter. 290,000 tested, 9.2% active; in the data active = inhibition mostly above about 28%, no sharp cut-off; inactive = mostly below about 43%; note: 0% is about no effect
HCV inhibitor: blocks hepatitis C virus; 340,000 tested, 3.4% active; Huh7.5.1 HCVcc-Cre infection, luciferase reporter, 44 h; Potency, µM (top dose mostly 41.8 µM), for inactives: at the top dose activity change, negative = inhibition, most hits filed as inhibitors; AID 651820; active = well fitted inhibition curve with a large enough effect; inconclusive = small, poorly fitted or top-dose-only effect, or another doubt; inactive = no such curve, though single readings can be large or run the other way; note: potency is the fitted concentration of half-maximal effect; % is set by controls: 0 for no effect and ±100 for the full control effect
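1,000 cells/well; 4 h culture; + compound; + HCVcc-Cre (~0.5 moi); 44 h; luciferase substrate, RT 15 min; read 15 sec.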
Lassa entry inh: Lassa virus entry inhibition | Lassa virus pseudotype entry inhibition, cell reporter | Potency, µM (doses to about 37.9 µM), for the others: at the top dose activity change, negative = inhibition, most hits filed as inhibitors | 300,000 tested, 1.2% active | AID 540256; calls by dose curve; tested in HEK293 cells; note: potency is the fitted concentration of half-maximal effect; % is set by controls: 0 for no effect and ±100 for the full control effect; nearly all actives have a fitted effect of over 50% in size
FMDV antiviral: blocks foot and mouth disease virus. FMDV antiviral cell-based qHTS. Potency, µM (doses to about 57.9 µM), without a hit: top-dose activity change, negative = inhibition, usual class: inhibitors. 410,000 tested, 1.2% active. AID 1159524; calls by dose curve; tested in HEK293T cells; note: read-out not given here; potency is the fitted concentration of half-maximal effect; % is set by controls: 0 for no effect and ±100 for the full control effect; nearly all actives have a fitted effect of over 45% in size
Cycloheximide cs: affects cycloheximide protein synthesis inhibition readout, counter-screen; max response, %; AID 2314; 300,000 tested, 12% active; cell reporter, cycloheximide protein synthesis inhibition counterscreen; in the data active = max response mostly above about 13%, no sharp cut-off; inactive = mostly below about 14%; note: read at 38.3 µM for the half of the compounds with a filed dose; 0% is about no effect
* = called active by the depositor; ? = inconclusive; . = no result given; [ ] = dose if it differs, or a comment. Compounds with a hit are over-represented: about 13% of the library has one in this group of screens.

SMILES	Marburg entry inh	Shiga toxin inh	HCV inhibitor	Lassa entry inh	FMDV antiviral	Cycloheximide cs
COc1ccc(S(=O)(=O)N(Cc2nc(-c3ccccc3)no2)C2CCCCC2)cc1	12%[46.1 µM]	.	.	-15%[46.1 µM]	12%	.
O=C(Nc1ccc(N2CCCC2)cc1)c1cccc(-c2cc3ccccc3oc2=O)c1	?	14	-4%	?	0%	8
O=C(Nc1ccccc1)NC1CCS(=O)(=O)C1 (stereo not given)	-2%	1	6%	3%	-24%	-3
Cc1ccc(S(=O)(=O)Nc2ccc(Nc3ccccc3)cc2)cc1	?	-2	-14%	-3%[46.1 µM]	8%	-3
COc1ccc(-n2nnnc2C(CCSC)N2CCC(n3c(=O)[nH]c4ccccc43)CC2)cc1 (stereo not given)	.	.	.	.	-18%	.
COc1ccccc1C(=O)Nc1ccc(C(=O)O)cc1	11%	-7	-2%	2%	24%	-3
O=C(Nc1cc(N2CCCCC2)ncn1)c1ccc(F)cc1	1%	41	14%	9%	33%	26*
S=C(Nc1ccccc1Cl)N1CCCCCC1	-2%[46.1 µM]	7	2%	0%	50%	6
Cc1ccc(NC(=O)Cc2ccc(Cl)cc2)cc1S(=O)(=O)N1CCCCCC1	.	.	10µM*	.	?	.
COc1ccc(CCn2c(=O)[nH]c3cc(C(=O)N4CCN(c5ccccc5)CC4)ccc3c2=O)cc1OC	?	-6	?	-11%	16µM*	1
COc1cccc(C(=O)Nc2ccc(NC(=O)c3ccco3)c(Cl)c2)c1	2%[46.1 µM]	64*	?	2%	14%	30*
COc1cccc2cc(C(=O)N3CCN(C(=O)c4ccco4)CC3)c(=O)oc12	0%	-10	11%	7%	-8%	-1
COc1cc(Cl)c(C)cc1NC(=O)CCn1cnc2onc(-c3ccc(F)cc3)c2c1=O	.	.	.	-9%[46.1 µM]	0%	.
COc1ccc(C(=O)/C=C/N(C)C)cc1OC	-3%	2	3%	-8%	4%	-4
COC(=O)c1ccc(N=CC2=C(O)CC(c3ccccc3)CC2=O)cc1 (stereo not given)	-4%	-11	14%	-14%	-4%	-2
CCOc1ccc2[nH]c3c(NCCO)ncnc3c2c1	.	36	13%	.	13%	20*
COc1ccc(-c2cn3nc4c(nc3n2)CCCC4)cc1	5.6µM*	48*	17%	?	-30%	26*
CCNc1nc(SCC(=O)OC)nc(N2CCOCC2)n1	6%	-8	?	3%	-12%	-3
CC(C)CN(C(=O)COC(=O)c1ccc(Cl)nc1)c1c(N)n(Cc2ccccc2)c(=O)[nH]c1=O	-7%	.	-5%	-3%	1%	.
CC(=O)Nc1ccc(S(=O)(=O)N2CCN(c3nc(NC4CCCC4)c4ccccc4n3)CC2)cc1	?	-19	7.9µM*	?	?	-6
O=C(O)c1ccccc1N/N=C/C1=C(N2CCOCC2)C(=C\c2ccccc2)/CC1	27%[46.1 µM]	59*	8%	-9%	-10%	15
COc1ccccc1/C=N/NC(=O)c1cccc(OC(F)(F)C(F)F)c1	-4%	17	18%	-11%	20%	18
O=C(NC(=O)c1c(Cl)cccc1Cl)Nc1ccc(Oc2cccnc2)nc1	-9%	-6	0%	-5%	-10%	-2
O=C(NCCc1cn[nH]c1)c1ccc2oc(CCc3ccccc3)nc2c1	.	.	.	.	11%	.
COc1ccccc1CN1[C@@H](CC(=O)O)c2ccccc2S1(=O)=O	.	.	2%	.	-14%	.
CCS(=O)(=O)c1ccc2oc(Nc3ccc(OC)c(OC)c3)nc2c1	-2%[46.1 µM]	16	-6%	-10%	52%	17
CCN(CC)S(=O)(=O)c1ccc2oc(C(=O)Nc3ccc(OC)cc3OC)c(C)c2c1	?	41	-9%	6.5µM*	-14%	-4
N#Cc1ccc(C(=O)N2CCC3CC2c2cc(-c4ccc(F)cc4)ccc23)cc1 (stereo not given)	.	.	35µM*	.	0%	.
CC(C)c1nnc(NC(=O)C2CCCCC2)s1	.	20*	0%	.	29%	13*
CC(C(=O)O)(C1CCCCC1)C1(O)CCCCC1 (stereo not given)	.	.	.	.	1%	.

Screens deposited in PubChem BioAssay by National Center for Advancing Translational Sciences (NCATS).
